Calls of active or inactive are those of the source. How the source made its calls: active means hit-call score of the fitted dose curve at least 0.9, where 1 is the maximum; inactive means score below 0.9.
Legend:
Conditions in all cases: mRNA level, 48 h; actives raise or lower the signal
[1] = read-out: Lipoprotein lipase (LPL), LPL (gene 4023); assay: LTEA_HepaRG_LPL: Life Technologies and Expression Analysis (LTEA) Assay for Lipoprotein lipase (LPL) using HepaRG (AID 2283515)
In short: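 Read-out is LPL transcript level by qRT-PCR, normalized to three housekeeping genes and fitted bidirectionally against the DMSO control. Human HepaRG cells received chemicals for 48 h at up to 100 uM.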

[2] = read-out: MicroRNA 122 (MIR122), gene 406906; assay: LTEA_HepaRG_MIR122: Life Technologies and Expression Analysis (LTEA) Assay for MicroRNA 122 (MIR122) using HepaRG (AID 2283516); further: the transcript read is the microRNA miR-122
In short: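 HepaRG plated 48 h, switched to serum-free induction medium, then treated in duplicate for 48 h (100 uM top, half-log steps, 0.5% DMSO vehicle). RNA isolated, qRT-PCR performed, concentration-response fitted both directions relative to DMSO.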

[3] = read-out: matrix metalloproteinase-10 (MMP10), MMP10 (gene 4319); assay: LTEA_HepaRG_MMP10: Life Technologies and Expression Analysis (LTEA) Assay for matrix metalloproteinase-10 (MMP10) using HepaRG (AID 2283517)
In short: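 Gain or loss of MMP10 mRNA is fitted relative to the 0.5% DMSO vehicle. The human hepatic line HepaRG receives a 48-hour serum-free exposure, in duplicate, with a maximum concentration of 100 uM.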

MYC, MYC (gene 4609) = assay: LTEA_HepaRG_MYC: Life Technologies and Expression Analysis (LTEA) Assay for MYC using HepaRG (AID 2283518)
In short: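 Expression changes were scored by TaqMan qRT-PCR with ACTB, GAPDH and POLR2A normalization. Cultures in serum-free induction medium received duplicate 8-point concentration series, highest 100 uM, for 48 h; DMSO (0.5%) served as baseline.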

[4] = read-out: matrix metalloproteinase-3 (MMP3), MMP3 (gene 4314); assay: LTEA_HepaRG_MMP3: Life Technologies and Expression Analysis (LTEA) Assay for matrix metalloproteinase-3 (MMP3) using HepaRG (AID 2283519)
In short: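 HepaRG, human; 48 h dosing, 8 conc. (max 100 uM, half-log), duplicate, 0.5% DMSO. Readout: MMP3 transcript by Fluidigm TaqMan qRT-PCR, ACTB/GAPDH/POLR2A-normalised. Gain or loss fitted vs DMSO.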

[5] = read-out: Paternally Expressed 10 (PEG10), PEG10 (gene 23089); assay: LTEA_HepaRG_PEG10: Life Technologies and Expression Analysis (LTEA) Assay for Paternally Expressed 10 (PEG10) using HepaRG (AID 2283520)
In short: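 HepaRG, 48 h post-plating → serum-free induction medium → 48 h chemical exposure (duplicate, 8-pt, max 100 uM, half-log, 0.5% DMSO) → lysis in RLT → TaqMan qRT-PCR for PEG10, ACTB/GAPDH/POLR2A normalisation.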

[6] = read-out: Phosphatase and tensin (PTEN), PTEN (gene 5728); assay: LTEA_HepaRG_PTEN: Life Technologies and Expression Analysis (LTEA) Assay for Phosphatase and tensin (PTEN) using HepaRG (AID 2283523)
In short: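 Read-out is PTEN transcript level by multiplexed TaqMan qRT-PCR after 48 h chemical treatment of human HepaRG cultures in serum-free induction medium. Concentrations spanned 100 uM downward in half-log steps, 0.5% DMSO throughout; activity fitted in both directions against vehicle.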

[7] = read-out: solute carrier (SLC22A1), SLC22A1 (gene 6580); assay: LTEA_HepaRG_SLC22A1: Life Technologies and Expression Analysis (LTEA) Assay for solute carrier (SLC22A1) using HepaRG (AID 2283524);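 on AC50: differentiated human HepaRG liver cells in serum-free induction medium; TaqMan qRT-PCR normalized to ACTB GAPDH and POLR2A housekeeping genes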
In short: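 HepaRG (human liver line), 48 h dosing in serum-free induction medium; 8 conc., half-log down from 100 uM, 0.5% DMSO vehicle, duplicates. Endpoint: SLC22A1 mRNA, qRT-PCR, housekeeping-normalized; gain/loss fit vs DMSO.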

[8] = read-out: Pyruvate Dehydrogenase Kinase 4 (PDK4), PDK4 (gene 5166); assay: LTEA_HepaRG_PDK4: Life Technologies and Expression Analysis (LTEA) Assay for Pyruvate Dehydrogenase Kinase 4 (PDK4) using HepaRG (AID 2283525)
In short: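 In this multiplexed human HepaRG expression assay, cells are treated 48 h with test chemicals across an eight-point range starting at 100 uM. PDK4 mRNA changes, normalized to ACTB/GAPDH/POLR2A, are fitted in both directions relative to vehicle.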

[9] = read-out: NAD(P)H dehydrogenase [quinone] 1 (NQO1), NQO1 (gene 1728); assay: LTEA_HepaRG_NQO1: Life Technologies and Expression Analysis (LTEA) Assay for NAD(P)H dehydrogenase [quinone] 1 (NQO1) using HepaRG (AID 2283526)
In short: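 HepaRG, 48 h post-plating → serum-free induction medium → test chemical 48 h (duplicate, 100 uM top, half-log x8, 0.5% DMSO) → RNA isolation → qRT-PCR, ACTB/GAPDH/POLR2A normalization; bidirectional curve fit vs DMSO baseline.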

[10] = read-out: Nuclear factor erythroid 2-related factor 2 (Homo sapiens) (UniProt Q16236); assay: LTEA_HepaRG_NFE2L2: Life Technologies and Expression Analysis (LTEA) Assay for Nuclear factor erythroid 2-related factor 2 (NFE2L2) Transcription Factor using HepaRG (AID 2283527);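 further: TaqMan qRT-PCR transcript level normalised to ACTB GAPDH and POLR2A housekeeping genes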
In short: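 Transcript level of NFE2L2 is the read-out, measured by microfluidic TaqMan qRT-PCR and normalized to three housekeeping genes. Human HepaRG cultures received test chemical for 48 h at up to 100 uM in half-log steps. Gain or loss of signal is fitted relative to 0.5% DMSO.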

[11] = read-out: succinate dehydrogenase complex iron sulfur subunit B (SDHB), SDHB (gene 6390); assay: LTEA_HepaRG_SDHB: Life Technologies and Expression Analysis (LTEA) Assay for succinate dehydrogenase complex iron sulfur subunit B (SDHB) using HepaRG (AID 2283528)
In short: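 HepaRG cells (~100,000/well, plated 48 h) exposed in duplicate for 48 h in serum-free induction medium to 8-point half-log series from 100 uM in 0.5% DMSO; mRNA by qRT-PCR normalised to ACTB, GAPDH, POLR2A; bidirectional fit versus DMSO.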

[12] = read-out: Signal transducer and activator of transcription 3 (Homo sapiens) (UniProt P40763); assay: LTEA_HepaRG_STAT3: Life Technologies and Expression Analysis (LTEA) Assay for Signal transducer and activator of transcription (STAT3) using HepaRG (AID 2283529)
In short: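 Read-out is STAT3 mRNA level by qRT-PCR, normalized to three housekeeping genes, in human HepaRG liver cells treated for 48 h. Concentrations ran from 100 uM downward in half-log steps; curves were fitted for gain or loss relative to 0.5% DMSO.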

[13] = read-out: solute carrier (SLCO1B1), SLCO1B1 (gene 10599); assay: LTEA_HepaRG_SLCO1B1: Life Technologies and Expression Analysis (LTEA) Assay for solute carrier (SLCO1B1) using HepaRG (AID 2283530)
In short: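 Human HepaRG cultures treated for 48 h with an eight-concentration half-log series topping at 100 uM; SLCO1B1 measured by qRT-PCR and fitted bidirectionally relative to DMSO.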

[14] = read-out: sulfotransferase 2A1 (SULT2A1), SULT2A1 (gene 6822); assay: LTEA_HepaRG_SULT2A1: Life Technologies and Expression Analysis (LTEA) Assay for sulfotransferase 2A1 (SULT2A1) using HepaRG (AID 2283531)
In short: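 Gene-expression endpoint in a human liver cell line: SULT2A1 mRNA change after 48 h chemical treatment, curves fitted in both directions relative to 0.5% DMSO vehicle. Concentrations spanned eight half-log steps from 100 uM.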

[15] = read-out: Transforming Growth Factor (TGFA), TGFA (gene 7039); assay: LTEA_HepaRG_TGFA: Life Technologies and Expression Analysis (LTEA) Assay for Transforming Growth Factor (TGFA) using HepaRG (AID 2283532)
In short: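 HepaRG (human liver line), 48 h exposure, 8 conc. half-log down from 100 uM, 0.5% DMSO vehicle, duplicates; serum-free induction medium. TGFA mRNA by TaqMan qRT-PCR, ACTB/GAPDH/POLR2A normalization; gain/loss fit vs DMSO.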

[16] = read-out: Transforming Growth Factor (TGFB1), TGFB1 (gene 7040); assay: LTEA_HepaRG_TGFB1: Life Technologies and Expression Analysis (LTEA) Assay for Transforming Growth Factor (TGFB1) Transporter using HepaRG (AID 2283533)
In short: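 Eight-point concentration-response (max 100 uM, half-log) in HepaRG under serum-free induction conditions, 48 h. TGFB1 mRNA by qRT-PCR, housekeeping-normalized.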

[17] = read-out: Tumor necrosis factor receptor 1 (TNFRSF1A), TNFRSF1A (gene 7132); assay: LTEA_HepaRG_TNFRSF1A: Life Technologies and Expression Analysis (LTEA) Assay for Tumor necrosis factor receptor 1 (TNFRSF1A) using HepaRG (AID 2283535)
In short: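 Assay uses 48 h chemical treatment of differentiated HepaRG monolayers, tested in duplicate at eight concentrations from 100 uM downward in 0.5% DMSO. mRNA is normalized to ACTB, GAPDH and POLR2A, with induction or suppression fitted relative to vehicle.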

Measured: AC50

Sequence of Nuclear factor erythroid 2-related factor 2 (Homo sapiens) (Q16236 whole entry, looked up): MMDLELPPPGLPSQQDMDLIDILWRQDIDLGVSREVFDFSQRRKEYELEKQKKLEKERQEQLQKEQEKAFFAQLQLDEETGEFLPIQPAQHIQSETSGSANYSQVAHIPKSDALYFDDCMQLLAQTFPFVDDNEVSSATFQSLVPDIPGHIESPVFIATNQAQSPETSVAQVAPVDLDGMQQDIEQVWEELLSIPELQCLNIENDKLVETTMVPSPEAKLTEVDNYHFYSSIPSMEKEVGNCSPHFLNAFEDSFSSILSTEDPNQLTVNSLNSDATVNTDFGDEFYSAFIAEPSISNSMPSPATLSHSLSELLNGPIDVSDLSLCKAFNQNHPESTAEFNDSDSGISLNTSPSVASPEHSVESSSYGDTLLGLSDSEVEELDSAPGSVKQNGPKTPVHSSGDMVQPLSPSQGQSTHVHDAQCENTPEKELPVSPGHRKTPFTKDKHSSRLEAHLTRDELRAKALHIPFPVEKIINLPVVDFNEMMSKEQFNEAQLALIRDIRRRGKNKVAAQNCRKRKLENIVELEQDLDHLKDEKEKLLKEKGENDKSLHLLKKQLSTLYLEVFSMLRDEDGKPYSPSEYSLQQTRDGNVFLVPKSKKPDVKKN
Sequence of Signal transducer and activator of transcription 3 (Homo sapiens) (P40763 whole entry, looked up): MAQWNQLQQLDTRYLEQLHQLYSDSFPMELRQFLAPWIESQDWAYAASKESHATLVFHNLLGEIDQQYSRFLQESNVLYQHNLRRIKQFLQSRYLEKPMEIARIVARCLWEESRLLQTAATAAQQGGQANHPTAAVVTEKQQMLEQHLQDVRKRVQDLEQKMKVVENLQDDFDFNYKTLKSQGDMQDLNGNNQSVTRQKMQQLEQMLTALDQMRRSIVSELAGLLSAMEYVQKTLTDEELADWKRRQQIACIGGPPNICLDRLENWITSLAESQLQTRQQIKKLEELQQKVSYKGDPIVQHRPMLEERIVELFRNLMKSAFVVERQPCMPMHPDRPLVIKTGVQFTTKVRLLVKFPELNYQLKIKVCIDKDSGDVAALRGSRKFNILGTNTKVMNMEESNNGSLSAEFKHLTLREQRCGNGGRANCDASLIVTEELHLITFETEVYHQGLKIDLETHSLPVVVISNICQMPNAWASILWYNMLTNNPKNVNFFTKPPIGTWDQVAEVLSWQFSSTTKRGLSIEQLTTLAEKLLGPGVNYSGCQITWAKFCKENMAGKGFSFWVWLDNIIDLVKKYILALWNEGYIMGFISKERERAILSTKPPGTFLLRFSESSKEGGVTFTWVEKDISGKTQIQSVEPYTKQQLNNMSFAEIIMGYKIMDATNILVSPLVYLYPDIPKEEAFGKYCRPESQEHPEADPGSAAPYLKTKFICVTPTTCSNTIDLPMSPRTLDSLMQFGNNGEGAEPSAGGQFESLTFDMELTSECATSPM

CCCN(CCC)C(=O)SCC
inactive: all assays above

CCCCC(CC)COC(=O)c1ccccc1C(=O)O (configuration not stated)
active: [8] 79.9 µM
inactive: all other assays above

CCCN(CCC)c1c([N+](=O)[O-])cc(C(F)(F)F)c(N)c1[N+](=O)[O-]
active: MYC, MYC (gene 4609) 50 µM | [5] 17.4 µM | [7] 27.2 µM | [16] 50 µM
not listed: [2]
inactive: all other assays above

O=C(O)c1ccccc1
inactive: all assays above

CCN(CC)C(=O)c1cccc(C)c1
active: [12] 4.39 µM
inactive: all other assays above

CC1(C)C(C=C(Cl)Cl)C1C(=O)OCc1cccc(Oc2ccccc2)c1 (configuration not stated)
inactive: all assays above

Source: PubChem BioAssay (EPA / NIEHS)
